From PMC7155171, “Probing the Open Global Health Chemical Diversity Library for Multistage-Active Starting Points for Next-Generation Antimalarials” (ACS Infectious Diseases, 2020)

How the values were obtained:
[1] = system: P. berghei liver stage (PbLuc); parameters: species or system HepG2-A16-CD81; P. berghei luciferase sporozoite infection of hepatocytes, liver stage luminescence; details: inhibitor; for PbLuc primary screen (10uM): inhibition % (n=1): 48 h
[2] = system: HepG2-A16-CD81 hepatocytes; parameters: Uninfected hepatocyte viability, CellTiter-Glo luminescence; details: cytotoxicity primary screen, inhibitor

## CCc1cc(=O)n2nc(C3CCCN3C(=O)c3ccccn3)cc2[nH]1 (stereo not drawn) [DDD01057178]
[1]
  PbLuc primary screen (10uM): inhibition % (n=1): 18.85%
  PbLuc primary screen (2uM): inhibition % (n=1): -15.38%
[2]
  HepG2 toxicity primary screen (10uM): inhibition % (n=1): -0.805%

## COc1cc2c(cc1-c1nc3c[nH]n(C(C)C4CC4)c-3n1)OCO2 (stereo not drawn) [DDD01244142]
[1]
  PbLuc primary screen (10uM): inhibition % (n=1): 34%
  PbLuc primary screen (2uM): inhibition % (n=1): 67.28%
[2]
  HepG2 toxicity primary screen (10uM): inhibition % (n=1): 4.82%

## Cc1[nH]c2cc(C3CCN(Cc4ccccc4F)C3)nn2c(=O)c1C (stereo not drawn) [DDD01060615]
[1]
  PbLuc primary screen (10uM): inhibition % (n=1): 61.7%
  PbLuc primary screen (2uM): inhibition % (n=1): 28.64%
[2]
  HepG2 toxicity primary screen (10uM): inhibition % (n=1): 5.52%

## O=C(CNC(=O)N1CCc2c([nH]c3ccc(Cl)cc23)C1)N1CCOCC1 [DDD01035668]
[1]
  PbLuc primary screen (10uM): inhibition % (n=1): 18.2%
  PbLuc primary screen (2uM): inhibition % (n=1): -2.915%
[2]
  HepG2 toxicity primary screen (10uM): inhibition % (n=1): 8.32%

## COc1ccc(-c2c(C(C)C)nn3c(N)c(C#N)nnc23)cc1 [DDD01035184]
[1]
  PbLuc primary screen (10uM): inhibition % (n=1): 53.1%
  PbLuc primary screen (2uM): inhibition % (n=1): 9.631%
[2]
  HepG2 toxicity primary screen (10uM): inhibition % (n=1): -12.2%

## CCCn1ncc(-c2nc3c[nH]n(CC)c-3n2)c1C [DDD01252709]
[1]
  PbLuc primary screen (10uM): inhibition % (n=1): -42.8%
  PbLuc primary screen (2uM): inhibition % (n=1): -36.8%
[2]
  HepG2 toxicity primary screen (10uM): inhibition % (n=1): 4.05%

## Cn1ccc(C(=O)N2CCCC(c3cc(=O)n(C)[nH]3)C2)n1 (stereo not drawn) [DDD01060541]
[1]
  PbLuc primary screen (10uM): inhibition % (n=1): 36.4%
  PbLuc primary screen (2uM): inhibition % (n=1): 2.044%
[2]
  HepG2 toxicity primary screen (10uM): inhibition % (n=1): -13.7%

## Cc1ccc(S(=O)(=O)Cc2noc([C@@H]3C[C@@H](O)CN3C(C)C)n2)cc1 [DDD01025534]
[1]
  PbLuc primary screen (10uM): inhibition % (n=1): 44.5%
  PbLuc primary screen (2uM): inhibition % (n=1): 0.1961%
[2]
  HepG2 toxicity primary screen (10uM): inhibition % (n=1): 0.317%

## Cn1nc(C2CCC2)c(-c2ccc3c(c2)OCO3)c1N [DDD01074643]
[1]
  PbLuc primary screen (10uM): inhibition % (n=1): 64.7%
  PbLuc primary screen (2uM): inhibition % (n=1): 14.0603%
[2]
  HepG2 toxicity primary screen (10uM): inhibition % (n=1): -42.27%

## CCC(=O)Nc1[nH]nc2c1c(C)nn2Cc1cccc(OC)c1 [DDD01063148]
[1]
  PbLuc primary screen (10uM): inhibition % (n=1): -31%
  PbLuc primary screen (2uM): inhibition % (n=1): 15.82%
[2]
  HepG2 toxicity primary screen (10uM): inhibition % (n=1): -9.24%
